Assay outcomes deposited in PubChem BioAssay by Sanford-Burnham Center for Chemical Genomics.
tim10-1 inh: tim10-1 yeast growth inhibition. inhibition, % at 20 µM. S. cerevisiae tim10-1 ts strain growth, BacTiter-Glo, 24 h. 2.2% of 330,000 active;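 active = inhibition of at least 40%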;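 note: mutant grown at 25 °C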
Mdm2 MdmX PPI: inhibitors of human Mdm2/MdmX interaction; O15151+Q00987; SaOS-2 split-luciferase Mdm2/MdmX complementation, luminescence; inhibition, % at 8 µM; 3% of 330,000 active; AID 485346;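 active = inhibition of at least 50% at 8 µM in the primary screen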
Target sequence (O15151 whole entry, looked up): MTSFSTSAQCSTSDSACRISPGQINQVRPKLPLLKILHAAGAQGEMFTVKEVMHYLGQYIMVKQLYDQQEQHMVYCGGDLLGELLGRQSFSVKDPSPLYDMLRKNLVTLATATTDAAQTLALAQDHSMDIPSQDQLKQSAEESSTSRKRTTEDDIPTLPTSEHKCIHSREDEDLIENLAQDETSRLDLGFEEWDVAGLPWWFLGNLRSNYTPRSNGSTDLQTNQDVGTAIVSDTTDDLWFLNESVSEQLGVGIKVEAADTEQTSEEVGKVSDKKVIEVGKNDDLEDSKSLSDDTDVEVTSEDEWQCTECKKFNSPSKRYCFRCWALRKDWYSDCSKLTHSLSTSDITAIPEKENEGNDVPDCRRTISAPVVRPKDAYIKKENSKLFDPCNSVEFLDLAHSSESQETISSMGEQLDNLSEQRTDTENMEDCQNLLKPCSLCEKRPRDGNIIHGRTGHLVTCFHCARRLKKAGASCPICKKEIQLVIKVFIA
Target sequence (Q00987 whole entry, looked up): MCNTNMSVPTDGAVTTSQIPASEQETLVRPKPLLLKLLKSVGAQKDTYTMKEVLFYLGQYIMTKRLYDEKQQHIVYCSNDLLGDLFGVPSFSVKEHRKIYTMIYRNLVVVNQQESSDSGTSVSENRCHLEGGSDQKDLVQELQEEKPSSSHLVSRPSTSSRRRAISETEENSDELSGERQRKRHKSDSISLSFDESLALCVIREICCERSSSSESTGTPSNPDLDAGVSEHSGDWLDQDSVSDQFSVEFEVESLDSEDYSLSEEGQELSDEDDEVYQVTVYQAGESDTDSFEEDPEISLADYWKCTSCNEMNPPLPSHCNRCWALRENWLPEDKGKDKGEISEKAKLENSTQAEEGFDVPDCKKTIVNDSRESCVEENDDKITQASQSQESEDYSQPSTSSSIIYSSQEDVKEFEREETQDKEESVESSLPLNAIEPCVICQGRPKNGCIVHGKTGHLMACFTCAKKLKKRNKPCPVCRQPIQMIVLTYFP
TIM10 inh: growth inhibitors of TIM10 yeast strain; S. cerevisiae TIM10 strain growth, BacTiter-Glo luminescence, 24 h; inhibition, % at 10 µM; 1.4% of 330,000 active; AID 463195;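 active = inhibition of 40% or more at the single tested concentration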;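 note: wild-type TIM10 isogenic control strain grown at permissive 25 °C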
tim23-1 inh: inhibits growth of tim23-1 mutant yeast. inhibition, % at 20 µM. S. cerevisiae tim23-1 growth, BacTiter-Glo luminescence, 24 h. AID 463212. 1.3% of 330,000 active;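 active = growth inhibition of the mutant yeast at or above 50%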;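 note: temperature-sensitive mutant grown at 25 °C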
MPTP inh: permeability transition pore inhibition | inhibition, % at 10 µM | isolated mouse mitochondria, Ca2+ swelling absorbance, 30 min | 1.4% of 360,000 active;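 active = inhibition of 50% or more, scaled per plate between neutral and stimulator controls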
tim23-1 conf: confirmation of tim23-1 mutant yeast growth inhibitors. S. cerevisiae tim23-1 growth, BacTiter-Glo luminescence, 24 h. inhibition, % at 20 µM. 83% of 4,400 active. shares compounds with tim23-1 inh;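 active = inhibition above about 39% in either of two replicate wells at 20 µM, limit read from the data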;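 note: temperature-sensitive tim23-1 mutant grown at 25 °C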
Numbers stand for hits; n = inactive; x = not tested or not shown. The list is not random: actives were taken first. Their share in the collection is about 6.3%.

SMILES	tim10-1 inh	Mdm2 MdmX PPI	TIM10 inh	tim23-1 inh	MPTP inh	tim23-1 conf
Cc1ccc(C(=O)N2CCc3ccccc32)o1	n	n	n	n	n	x
O=C1Nc2ccccc2/C1=C/c1ccccc1Cl	n	n	n	53.5	n	46.5
CN1CCSc2ccc(C(=O)NCc3cccc(Br)c3)cc21	n	n	n	53.1	n	50.3
C#CCOc1ccc2c3c(c(=O)oc2c1)CCCC3	n	n	n	57.4	n	49.8
COc1ccc(/C=C/c2cc(O)cc(OC3OC(CO)C(O)C(O)C3O)c2)cc1 (centres undefined)	x	x	x	x	n	x
O=C(Cc1ccc(Cl)cc1)N/N=C/c1ccc(O)c(O)c1	x	x	x	x	n	x
COC(=O)[C@H](Cc1ccccc1)N1C/C=C\COc2c(Cl)cc(Cl)cc2S1(=O)=O	n	n	n	52	n	n
O=C(Nc1ccccc1-c1nnc(SCc2ccc(Cl)cc2)o1)c1ccccc1	n	n	n	n	n	x
COc1ccccc1N(CC(=O)Nc1cccc(C(F)(F)F)c1)S(C)(=O)=O	n	n	n	n	n	x
CCc1cccc(OCC(=O)Nc2ccc(S(=O)(=O)N3CCCC3)cc2)c1	n	n	n	n	n	x
CCOC(=O)CSc1nc(-c2ccccn2)ncc1OC	n	n	n	n	n	x
COc1ccc(NC(=O)c2nc[nH]c2C(=O)N(C)CCO)cc1	x	x	x	x	n	x
C[C@@H]1C(c2ccccc2)=NN(c2ccc(Br)cc2)[C@H]1C(=O)N1CCOC1=O	n	n	n	59	n	45
CNC(=O)CSc1nnc(-c2ccccn2)n1Cc1ccco1	n	n	n	n	n	x
COc1ccc(C2=Nc3ccccc3N(C(=O)c3ccc(C)cc3)C2C(=O)NCc2ccccc2)cc1 (centres undefined)	x	x	x	x	n	x
C=CCOc1cccn2c(N(C=O)Cc3ccccc3)c(CC)nc12	x	x	x	x	n	x
COC1=CC(=O)OC(c2ccccc2)C1 (centres undefined)	x	x	x	x	n	x
O=C1SC(c2ccccc2)=C/C1=C\N1CCCCC1	n	n	n	63	n	39
CCCC(=O)N1CCOCC1c1cc(C(=O)NCc2ccccc2)no1 (centres undefined)	x	x	x	x	n	x
Cc1ncc(CO)c(/C=N/NC(=S)Nc2ccc(F)cc2)c1O	n	n	n	n	n	x
COc1ccc2cc(C(=O)N3CCN(c4ccccc4OC)CC3)[nH]c2c1	n	n	n	58.5	n	53.0
Cc1occc1C(=O)N/N=C/C(Br)=C\c1ccccc1	n	n	n	63.0	n	66.8
COc1cc(CNC2CCCc3ccccc32)cc(OC)c1OC (centres undefined)	n	n	n	n	n	x
CN(C)c1ccc(C=Cc2ccnc3c(O)cccc23)cc1	x	x	x	x	n	x
O=C(N/N=C/c1cc(Br)ccc1O)c1ccncc1	n	n	n	n	n	x
SMILES	tim10-1 inh	Mdm2 MdmX PPI	TIM10 inh	tim23-1 inh	MPTP inh	tim23-1 conf
CN(C)CCNC(=O)c1cccc(-c2cccc3nncn23)c1	x	x	x	x	n	x
Cc1cc(C)cc(N(C(C)C(=O)NC2CCCC2)S(C)(=O)=O)c1 (centres undefined)	n	n	n	88.5	n	n
Cc1cc(C)n(-c2nc(NCCCN(C)C)c3c4c(sc3n2)COC(C)(C)C4)n1	n	n	n	n	n	x
Cc1cc2cc(CNC(=O)c3ccc(C)c([N+](=O)[O-])c3)ccc2[nH]1	n	n	n	62	n	56
CO[C@H]1CN(C)C(=O)c2cc(NC(=O)c3cc(C)on3)ccc2OC[C@@H](C)N(C(=O)C2CC2)C[C@H]1C	x	x	x	x	n	x
O=C(C(Cc1ccccc1)n1cccc1)N1CCN(c2ccccc2)CC1 (centres undefined)	n	n	n	55.4	n	n
COc1cc2[nH]c(C(=O)N3CCN(c4ccccc4F)CC3)cc2c(OC)c1OC	n	n	n	50.9	n	n
CCc1nc(SCc2ccccn2)c2c(=O)n(C)c(=O)n(C)c2n1	n	n	n	55.5	n	49.9
CCCS(=O)(=O)NC(=O)C1(C)CCCN(C(=O)CCc2cccs2)C1 (centres undefined)	x	x	x	x	n	x
O=C1Cc2c([nH]c3ccc([N+](=O)[O-])cc23)-c2ccccc2N1	x	x	x	x	n	x
COC(=O)C1=C(C)N(Cc2ccccc2)C(=NCc2cc(OC)c(OC)c(OC)c2)N[C@H]1c1ccccc1	n	n	n	n	x	x
Oc1ccc(Br)cc1C=Nc1cccn2cc(-c3ccccc3)nc12	n	n	n	54.3	n	53.9
Cc1ccc(C(=O)NC(=S)Nc2ccc(CN3CCOCC3)cc2)cc1	n	n	n	52	n	n
Oc1ccc(/C=N/N(c2ccccc2)c2ccccc2)cc1O	n	n	n	68.4	n	44.6
O=C(N/N=C\c1ccc(-c2ccccc2[N+](=O)[O-])o1)C1COc2ccccc2O1 (centres undefined)	n	n	n	76	n	53
Cc1oc(C(=O)O)cc1COc1ccc2c(C)cc(=O)oc2c1	n	n	n	n	n	x
COc1ccc(NC(=O)/C=C/c2cccc(Br)c2)cn1	n	n	n	86.8	n	n
COc1cc(/C=N/O)cc(Br)c1OC	n	n	n	n	n	x
Brc1cccc(-c2n[nH]c(-c3ccccc3)n2)c1	n	n	n	69.5	n	48.1
COc1ccc(OC)c(CCNC(=O)Cn2cccc2C(=O)c2ccccc2C)c1	n	n	n	95.6	n	n
CCCCCCN1C[C@@H](n2cc(-c3ccc(F)cc3)nn2)[C@H](O)C[C@@H]1c1ccccc1	x	x	x	x	n	x
COc1ccc2c(=O)c3c(=O)n(Cc4ccco4)c(-c4ccc(C)cc4)nc3oc2c1	n	n	n	57.2	n	45.9
O=C(NC1CCCCC1)C(c1ccc(C(F)(F)F)cc1)n1c(=O)c(-c2cc3ccccc3[nH]2)nc2ccccc21 (centres undefined)	x	x	x	x	n	x
CC1CCC(NC(=O)c2cc(C3CC3)nn2-c2ccccc2)CC1 (centres undefined)	n	n	n	50	n	46
O=C(N/N=C/C(Br)=C\c1ccccc1)c1ccco1	n	n	n	65.6	n	45.5
SMILES	tim10-1 inh	Mdm2 MdmX PPI	TIM10 inh	tim23-1 inh	MPTP inh	tim23-1 conf
CC(C)OC(=O)c1cccnc1SCc1cc(=O)n2ccccc2n1	n	n	n	65.3	n	44.0
Cc1ccc(C(C[N+](=O)[O-])c2c(N)n(C)c(=O)n(C)c2=O)cc1 (centres undefined)	n	n	n	53.7	n	63.7
O=C(N/N=C\c1ccc(-c2ccccc2[N+](=O)[O-])o1)C1COc2cc3ccccc3cc2O1 (centres undefined)	n	n	n	58	n	53
O=[N+]([O-])c1cccc2cnccc12	x	x	x	x	n	x
COc1ccc(C(O)c2ncc(C(F)(F)F)cc2Cl)cc1 (centres undefined)	n	n	n	n	n	x
C=CCC[C@H](Cc1ccc(F)cc1)C(=O)OC[C@H](Cc1c[nH]c2ccccc12)NC(=O)[C@H](CC=C)CC(=O)N[C@H](CO)Cc1ccccc1	n	n	n	n	n	x
CCOc1ccccc1N1C(=O)c2ccc(C(=O)Nc3cccnc3)cc2C1=O	n	n	n	50	n	n
